Reference: PubChem BioAssay (Tox21)
Inconclusive results are not listed. A call without a number means that no potency is given here. Activity calls are given as the source filed them. The call rests on the fitted dose curve; in most records, active means well fitted curve in the direction sought with a large enough effect in the repeat runs; inconclusive means weak or mixed curves; inactive means no such curve, though single readings can be large; an effect the other way counts as inactive or inconclusive.

What was measured:
[1] = qHTS assay to test for compound auto fluorescence at 535 nm (green) in HEK293 cells (AID 720680)
[2] = qHTS assay to test for compound auto fluorescence at 460 nm (blue) in HEK293 cell free culture (AID 720681)
In short: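 Blue fluorescence (Ex 405/Em 460 nm, triamterene-equivalent) was read immediately after pin transfer of compound or DMSO into medium (DMEM, 10% FBS) without cells.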

[3] = qHTS assay to test for compound auto fluorescence at 535 nm (green) in HEK293 cell free culture (AID 720682)
In short: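 Steps: dispense DMEM/10% FBS into empty wells; pin in compound or DMSO; measure fluorescence at 485/535 nm. Values are fluorescein equivalents.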

[4] = qHTS assay to test for compound auto fluorescence at 590 nm (red) in HEK293 cell free culture (AID 720683)
In short: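 Red-channel autofluorescence of compounds in culture medium (DMEM, 10% FBS), no cells, measured at 540/590 nm. Rose Bengal sodium is the reference fluorophore for equivalence.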

[5] = qHTS assay to test for compound auto fluorescence at 590 nm (red) in HepG2 cell free culture (AID 720684)
In short: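 No cells present: MEM + 10% FBS only. Compound pinned in, red label read (540/590 nm). Activity = fluorescence equivalent to Rose Bengal sodium.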

[6] = qHTS assay to test for compound auto fluorescence at 460 nm (blue) in HepG2 cell free culture (AID 720685)
In short: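 Cell-free plates of MEM plus 10% FBS received 23 nL compound or DMSO vehicle; blue-channel (405/460 nm) intensity scored against triamterene as reference fluorophore.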

[7] = qHTS assay to test for compound auto fluorescence at 535 nm (green) in HepG2 cell free culture (AID 720686)
[8] = qHTS assay to test for compound auto fluorescence at 460 nm (blue) in HepG2 cells (AID 720687)
In short: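 Blue-channel autofluorescence (Ex/Em 405/460 nm, triamterene-equivalent) was measured after 1 hr compound exposure at 37 C, 5% CO2. Cells were HepG2, plated overnight at 37 C in MEM plus 10% FBS.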

[9] = qHTS assay to identify small molecule antagonists of the glucocorticoid receptor (GR) signaling pathway - cell viability counter screen (AID 720693); further: nearly all actives have a fitted effect of over 55% in size; further: potency means the concentration at half of the fitted maximal effect
[10] = qHTS assay for identifying genotoxic compounds that show differential cytotoxicity against isogenic chicken DT40 cell lines with known DNA damage response pathways - wild type cell line (AID 743012); further: nearly all actives have a fitted effect of over 60% in size; further: potency means the concentration at half of the fitted maximal effect
In short: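 Viability of DNA repair-proficient chicken DT40 cells was assessed by CellTiter-Glo luminescence following 40 h compound exposure at 37 C/5% CO2.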

[11] = qHTS assay for identifying genotoxic compounds that show differential cytotoxicity against isogenic chicken DT40 cell lines with known DNA damage response pathways - Rev3 mutant cell line (AID 743014); further: nearly all actives have a fitted effect of over 55% in size; further: potency means the concentration at half of the fitted maximal effect
[12] = qHTS assay for identifying genotoxic compounds that show differential cytotoxicity against isogenic chicken DT40 cell lines with known DNA damage response pathways - Rad54/Ku70 mutant cell line (AID 743015); further: nearly all actives have a fitted effect of over 60% in size; further: potency means the concentration at half of the fitted maximal effect
[13] = qHTS assay to identify small molecule antagonists of the androgen receptor (AR) signaling pathway - cell viability counter screen (AID 743033; further: nearly all actives have a fitted effect of over 45% in size; further: potency means the concentration at half of the fitted maximal effect)
[14] = molecular target: Androgen receptor (Homo sapiens) (UniProt P10275); test: qHTS assay to identify small molecule agonists of the androgen receptor (AR) signaling pathway using the MDA cell line (AID 743040; further: nearly all actives have a fitted effect of over 20% in size)
Chain of Androgen receptor (Homo sapiens) (P10275 whole entry, looked up): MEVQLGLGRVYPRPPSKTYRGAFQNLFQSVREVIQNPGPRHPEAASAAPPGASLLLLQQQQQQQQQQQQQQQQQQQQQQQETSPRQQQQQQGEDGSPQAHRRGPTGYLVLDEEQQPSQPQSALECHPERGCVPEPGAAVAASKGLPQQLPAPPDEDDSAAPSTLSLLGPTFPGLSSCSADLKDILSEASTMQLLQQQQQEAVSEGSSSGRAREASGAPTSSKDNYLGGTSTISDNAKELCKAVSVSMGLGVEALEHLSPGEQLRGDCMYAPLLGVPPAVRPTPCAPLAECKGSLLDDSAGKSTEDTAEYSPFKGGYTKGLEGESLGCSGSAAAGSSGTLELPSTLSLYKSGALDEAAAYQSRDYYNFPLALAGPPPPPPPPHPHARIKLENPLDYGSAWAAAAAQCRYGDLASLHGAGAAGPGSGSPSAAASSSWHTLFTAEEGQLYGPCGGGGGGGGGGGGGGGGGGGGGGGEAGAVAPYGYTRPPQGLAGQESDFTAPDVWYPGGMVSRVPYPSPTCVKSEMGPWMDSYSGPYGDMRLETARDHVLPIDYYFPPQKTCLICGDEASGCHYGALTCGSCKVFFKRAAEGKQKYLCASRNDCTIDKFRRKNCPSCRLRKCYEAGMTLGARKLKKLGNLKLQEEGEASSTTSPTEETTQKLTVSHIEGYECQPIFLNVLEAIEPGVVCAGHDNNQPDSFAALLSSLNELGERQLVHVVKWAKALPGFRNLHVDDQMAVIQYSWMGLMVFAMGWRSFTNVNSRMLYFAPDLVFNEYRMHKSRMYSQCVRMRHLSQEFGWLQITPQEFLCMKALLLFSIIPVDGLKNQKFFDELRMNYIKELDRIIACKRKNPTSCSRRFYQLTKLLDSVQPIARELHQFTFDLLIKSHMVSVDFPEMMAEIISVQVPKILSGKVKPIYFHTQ
In short: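 Stable MMTV-luciferase reporter in MDA-kb2 cells; note the promoter carries GR as well as AR response elements. 16 h compound treatment, 37C, 0% CO2; ONE-Glo luminescence endpoint.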

[15] = qHTS assay to identify small molecule antagonists of the androgen receptor (AR) signaling pathway using the MDA cell line - cell viability counter screen (AID 743041; further: nearly all actives have a fitted effect of over 45% in size; further: potency means the concentration at half of the fitted maximal effect)
In short: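 Using the breast carcinoma line MDA-kb2 AR-luc, test chemicals were co-incubated with R1881 for 16 h; CellTiter-Fluor reagent, added at 15.5 h, provided a fluorescence measure of live cells.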

[16] = molecular target: Androgen receptor (Homo sapiens) (UniProt P10275); test: qHTS assay to identify small molecule antagonists of the androgen receptor (AR) signaling pathway using the MDA cell line (AID 743042; further: potency means the concentration at half of the fitted maximal effect; nearly all actives have a fitted effect of over 55% in size)
In short: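 Antagonist mode: compounds plus R1881 agonist added to MDA-kb2 AR-luc cells, incubated 16 h at 37C. Luciferase reporter luminescence quantified, with multiplexed CellTiter-Fluor readout for cell viability.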

| Structure (SMILES) | Potency [1] | Potency [2] | Potency [3] | Potency [4] | Potency [5] | outcome [6] | Potency [7] | outcome [8] | Potency [9] | Potency [10] | Potency [11] | Potency [12] | Potency [13] | Potency [14] | Potency [15] | Potency [16] |
| --- | --- | --- | --- | --- | --- | --- | --- | --- | --- | --- | --- | --- | --- | --- | --- | --- |
| O=C(NOC[C@H](O)CO)c1ccc(F)c(F)c1Nc1ccc(I)cc1F | inactive | inactive | inactive | inactive | inactive | inactive | inactive | inactive | inactive | inactive | inactive | inactive | inactive | inactive | inactive | – |
| CCCC(=O)O[C@]1(C(=O)COC(=O)CC)[C@@H](C)C[C@H]2[C@@H]3CCC4=CC(=O)C=C[C@]4(C)[C@@]3(F)[C@@H](O)C[C@@]21C | inactive | inactive | inactive | inactive | inactive | inactive | inactive | inactive | inactive | 29.8 µM (active) | 29.8 µM (active) | 26.6 µM (active) | inactive | – | inactive | – |
| CC(O)[C@@H]1NC(=O)[C@H](Cc2ccccc2)NC(=O)[C@H](C(C)O)NC(=O)[C@H](CCCCN)NC(=O)[C@H](Cc2c[nH]c3ccccc23)NC(=O)[C@H](Cc2ccccc2)NC(=O)[C@H](Cc2ccccc2)NC(=O)[C@H](CC(N)=O)NC(=O)[C@H](CCCCN)NC(=O)[C@@H](NC(=O)CNC(=O)[C@H](C)N)CSSC[C@@H](C(=O)O)NC(=O)[C@H](CO)NC1=O (stereo not given in full) | inactive | inactive | inactive | inactive | inactive | inactive | inactive | inactive | inactive | inactive | inactive | inactive | inactive | – | inactive | – |
| Cn1c(O)c(N=NC(N)=S)c2ccccc21 | inactive | inactive | inactive | inactive | inactive | inactive | inactive | inactive | inactive | 5.31 µM (active) | 10.6 µM (active) | 8.41 µM (active) | 2.68 µM (active) | – | inactive | – |
| CCN(CC)c1ccc(C(=C2C=CC(=[N+](CC)CC)C=C2)c2ccccc2)cc1 | inactive | inactive | inactive | inactive | inactive | inactive | inactive | inactive | 1.51 µM (active) | 0.0944 µM (active) | 0.106 µM (active) | 0.106 µM (active) | 2.39 µM (active) | inactive | 2.66 µM (active) | 0.473 µM (active) |
| Cn1nnnc1SCC1=C(C(=O)O)N2C(=O)[C@@H](NC(=O)[C@H](OC=O)c3ccccc3)[C@H]2SC1 | inactive | inactive | inactive | inactive | inactive | inactive | inactive | inactive | inactive | inactive | inactive | inactive | inactive | – | inactive | – |
| CN1CCN(CCC=C2c3ccccc3Sc3ccc(S(=O)(=O)N(C)C)cc32)CC1 | inactive | inactive | inactive | inactive | inactive | inactive | inactive | inactive | inactive | 10.6 µM (active) | 13.3 µM (active) | 16.8 µM (active) | 23.9 µM (active) | inactive | inactive | – |
| CC(CC(c1ccccc1)c1ccccc1)NC(C)(C)C (stereo not given) | inactive | inactive | inactive | inactive | inactive | inactive | inactive | inactive | inactive | 10.6 µM (active) | 23.7 µM (active) | 29.8 µM (active) | inactive | – | inactive | – |
| C/C=C(/CC[C@@H](C)[C@H]1CC[C@H]2C3=CC[C@H]4[C@H](C)[C@@H](O)CC[C@]4(C)[C@H]3CC[C@]12C)C(C)C | inactive | inactive | inactive | inactive | inactive | inactive | inactive | inactive | inactive | inactive | inactive | inactive | inactive | – | inactive | – |
| CCOC(=O)Oc1c(OC)cc(C(=O)O[C@@H]2C[C@@H]3CN4CCc5c([nH]c6cc(OC)ccc56)[C@H]4C[C@@H]3[C@H](C(=O)OC)[C@H]2OC)cc1OC | inactive | inactive | inactive | inactive | inactive | inactive | inactive | inactive | inactive | 10.1 µM (active) | 11.4 µM (active) | 12.7 µM (active) | inactive | – | inactive | – |
| COc1c(O[C@@H]2O[C@H](CO)[C@@H](O)[C@H](O)[C@H]2O)cc2c(c1OC)-c1ccc(SC)c(=O)cc1[C@@H](NC(C)=O)CC2 | inactive | inactive | inactive | inactive | inactive | inactive | inactive | inactive | inactive | inactive | inactive | inactive | inactive | – | inactive | – |
| CC1(C)S[C@@H]2[C@H](NC(=O)[C@H](N)c3ccccc3)C(=O)N2[C@H]1C(=O)OCOC(=O)[C@@H]1N2C(=O)C[C@H]2S(=O)(=O)C1(C)C | inactive | inactive | inactive | inactive | inactive | inactive | inactive | inactive | inactive | inactive | inactive | inactive | inactive | – | inactive | – |
| O=C(O)[C@H]1/C(=C/CO)O[C@@H]2CC(=O)N21 | inactive | inactive | inactive | inactive | inactive | inactive | inactive | inactive | inactive | inactive | inactive | inactive | inactive | – | inactive | – |
| O=P(O)(O)OC[C@H](O)CO | inactive | inactive | inactive | inactive | inactive | inactive | inactive | inactive | inactive | inactive | inactive | inactive | inactive | – | inactive | – |
